PubChem BioAssay AID1961 (Sanford-Burnham Center for Chemical Genomics, 2009)
Out of some 290,000 compounds screened, about 140 (0.048%) were called active.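 How the source made its calls: active means activation above 40% with more than 50 cells counted in the well; inconclusive means wells holding fewer than 50 cells, flagged as toxic or sparse; inactive means the rest.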 For the sample, actives were picked, then their nearest neighbours and some compounds at random.

Key:
[1] = selective activators of receptor GPR55 – imaging, U2OS cells, beta-arrestin-GFP redistribution, primary screen (AID 1961); settings: measured here: cytotoxicity, cells analyzed, at 10 µM;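 further: U2OS osteosarcoma cells stably expressing GPR55 and beta-arrestin-GFP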;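 on activation: plate controls were DMSO negative control for no effect and LPI positive control for full effect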
[2] = target: G-protein coupled receptor 55 (Homo sapiens) (UniProt Q9Y2T6); assay: as above; settings: at 10 µM, stronger effect = higher value
Sequence of G-protein coupled receptor 55 (Homo sapiens) (Q9Y2T6 whole entry, looked up): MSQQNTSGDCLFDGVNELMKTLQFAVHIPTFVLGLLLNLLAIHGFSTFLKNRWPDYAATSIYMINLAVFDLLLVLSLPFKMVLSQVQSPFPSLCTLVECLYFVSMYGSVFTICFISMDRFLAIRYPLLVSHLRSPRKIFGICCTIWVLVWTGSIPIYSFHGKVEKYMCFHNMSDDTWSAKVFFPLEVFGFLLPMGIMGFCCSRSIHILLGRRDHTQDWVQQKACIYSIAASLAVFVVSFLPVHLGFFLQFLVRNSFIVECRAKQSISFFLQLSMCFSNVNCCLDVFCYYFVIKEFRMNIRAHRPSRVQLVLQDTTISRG

Compound | cell count [1] | activation [2]
O=C(NOC(=O)c1cc(Br)ccc1Cl)c1cccs1 | 347 cells | -0.1% (inactive)
COc1ccc(OCc2n(CC(=O)OC3CC(C)CCC3C(C)C)c3ccccc3[n+]2C)cc1 (stereo not given) | 350 cells | 25.5% (inactive)
CCOc1ccc(OCCOCCN2CCOCC2)cc1 | 322 cells | -0.1% (inactive)
O=[N+]([O-])c1ccc(/C=C/C2=NN(c3ccccc3)C(c3ccco3)C2)o1 (stereo not given) | 231 cells | 21.7% (inactive)
CCC1Sc2ccc(S(=O)(=O)CCC(=O)Nc3cc(C)ccn3)cc2NC1=O (stereo not given) | 341 cells | -0.1% (inactive)
CSc1ccccc1OCc1cc(C(=O)N2CCc3sccc3C2)no1 | 327 cells | -0.2% (inactive)
O=C1c2ccccc2C(=O)N1Cc1cccnc1 | 406 cells | -0.2% (inactive)
c1ccc(-c2cn3nc(-c4ccccc4)c(-c4ccccc4)nc3n2)cc1 | 374 cells | 0.6% (inactive)
CN(C)c1ccnc(Nc2ccccc2)c1C#N | 373 cells | 0.3% (inactive)
CCOC(=O)C(CC)(CCC(=O)OC)c1csc(Nc2ccccc2O)n1 (stereo not given) | 367 cells | -0.1% (inactive)
CN1/C(=C\C(=S)NC(=O)c2ccccc2Cl)C(C)(C)c2ccccc21 | 357 cells | -0.2% (inactive)
FC(F)(F)c1cc(C(F)(F)F)c2ccc(N/N=C/c3cccc(Cl)c3)nc2n1 | 390 cells | 59.1% (active)
Cc1cccc2nc(COc3ccc(Cl)c4cccnc34)cn12 | 263 cells | 80.9% (active)
COc1cccc(C(=O)Nc2cnn(C(C)C)c2)c1 | 253 cells | -0.2% (inactive)
COCc1cc(C)nc(N)c1C#N | 359 cells | 0.1% (inactive)
COc1cccc(C2/C(=C(\O)c3ccc4c(c3)OCCO4)C(=O)C(=O)N2CC2CCCO2)c1 (stereo not given) | 382 cells | 0.2% (inactive)
Cc1nnnn1/C(=C\c1ccccc1)C(=O)OCC(=O)N(C)C1CCS(=O)(=O)C1 (stereo not given) | 254 cells | -0.4% (inactive)
CCS(=O)(=O)N1CCC(C(=O)N2CCc3ccccc3C2)CC1 | 361 cells | 0% (inactive)
CC(=O)NC1(C(F)(F)F)C(=O)N(Cc2ccccc2)C2=C1C(=O)CC(C)(C)C2 (stereo not given) | 419 cells | 0.2% (inactive)
COc1ccccc1NC(=O)CSCc1ccc([N+](=O)[O-])cc1 | 415 cells | -0.1% (inactive)
COc1ccc(NC(=O)Cn2c(CCC(=O)O)ccc2-c2ccccc2)cc1 | 413 cells | 0.2% (inactive)
CCCCc1ccc(C2C(C#N)=C(N)SC(N)=C2C#N)s1 | 340 cells | 0.2% (inactive)
CCOc1ccccc1CNC(=O)CCc1cn(CC)c2ccccc12 | 381 cells | 0.3% (inactive)
CCCCSc1nnc2n(CCc3ccccc3)c(=O)c3c4c(sc3n12)COC(C)(C)C4 | 332 cells | 58% (active)
Cn1c(=O)c(=O)n(C)c2cc(S(=O)(=O)N3CCN(c4ccccc4F)CC3)ccc21 | 328 cells | -0.1% (inactive)
COCc1[nH]c(=S)[nH]c(=O)c1C | 339 cells | -0.1% (inactive)
COc1ccc(CNc2nc(-c3cccnc3)nn2S(C)(=O)=O)cc1 | 258 cells | 1.3% (inactive)

Compound | cell count [1] | activation [2]
Cn1c(SCC(=O)NNC(=O)Nc2ccc(Cl)cc2)nnc1-c1ccccc1 | 332 cells | -0.1% (inactive)
O=C(C1CCCN(S(=O)(=O)c2cccc3nsnc23)C1)N1CCCCCC1 (stereo not given) | 250 cells | 0.1% (inactive)
CCCCN(CCCC)CC(O)COc1ccccc1Br (stereo not given) | 385 cells | -0.2% (inactive)
FC(F)(F)c1cc(C(F)(F)F)c2ccc(N/N=C/c3ccccc3)nc2n1 | 408 cells | -0.3% (inactive)
CCCN1C(=O)/C(=C2/C=Cc3ccccc3N2CC)SC1=S | 237 cells | -0.4% (inactive)
CCOC(=O)N1CCN(C(=O)c2ccc3c(c2)N(Cc2cccc(Cl)c2)C(=O)c2ccccc2S3=O)CC1 (stereo not given) | 331 cells | 21.2% (inactive)
CCCc1cc(=O)n2[nH]c(C)c(-c3ccc(OC)cc3)c2n1 | 417 cells | -0.1% (inactive)
CCOC(=O)CSc1nc2c([nH]c3ccccc32)c(=O)n1C | 345 cells | -0.1% (inactive)
COc1ccc(OC)c(C2=Nn3c(nnc3-c3cccc(OC(C)C)c3)SC2)c1 | 301 cells | -0.2% (inactive)
Cc1oc2c(C)c(O)ccc2c(=O)c1N1C(=O)c2ccccc2C1=O | 286 cells | 0.2% (inactive)
O=C(O)C1CCCN1C(=O)c1cncc(Br)c1 (stereo not given) | 262 cells | -0.2% (inactive)
O=C(NCCN1CCN(C(=O)c2ccc(F)cc2)CC1)c1ccc(F)cc1 | 452 cells | 0.2% (inactive)
CC(C)(C)C1=CC=C(C(C)(C)C)C(=O)C1=O | 365 cells | 24.1% (inactive)
COc1ccc(CNC(=O)CN(C(=O)c2csnn2)c2ccccc2F)cc1 | 338 cells | -0.1% (inactive)
CC(C)N1CCC(NC(=O)Nc2ccc3c(c2)OCO3)CC1 | 361 cells | 0.1% (inactive)
CCc1nnc2n1N=C(c1ccc(Cl)cc1Cl)CS2 | 325 cells | -0.1% (inactive)
O=C(O)c1cccc(CSc2nnc(-c3ccc(Cl)cc3)o2)c1 | 424 cells | 0.2% (inactive)
Fc1cccc(NCCc2c[nH]c3ccccc23)n1 | 334 cells | -0.2% (inactive)
Cc1ccc(N(CC(=O)NC2CCCC2)C(=O)Cn2nnc(-c3ccccc3F)n2)cc1 | 388 cells | 0% (inactive)
CCCOCC(O)COc1ccccc1C(=O)N1CCOCC1 (stereo not given) | 317 cells | -0.2% (inactive)
CC(C)CC(=O)Nc1nnc(S(=O)(=O)N(C)Cc2ccco2)s1 | 342 cells | -0.2% (inactive)
COc1ccccc1P(=O)(c1ccccc1)c1ccc([N+](=O)[O-])cc1 (stereo not given) | 384 cells | 0.2% (inactive)
O=C(OCc1cc(=O)n2c(n1)sc1ccccc12)c1ccc2c(=O)n3c(nc2c1)CCC3 | 323 cells | -0.1% (inactive)
O=C(O)c1ccc[nH]c1=S | 381 cells | 0% (inactive)
CS(=O)(=O)N(CC(=O)NCCc1ccccc1)C1CCCCC1 | 388 cells | -0.1% (inactive)
Cc1ccc(/C=N/Nc2ccc3c(C(F)(F)F)cc(C(F)(F)F)nc3n2)cc1 | 447 cells | -0.2% (inactive)
O=[N+]([O-])c1ccc(N/N=C/c2sc(N3CCOCC3)nc2-c2ccccc2)c(S(=O)(=O)Nc2ccc(Cl)cc2)c1 | 392 cells | 18% (inactive)

Compound | cell count [1] | activation [2]
CCOC(=O)c1[nH]c2ccc(C(=O)OC)cc2c1C(=O)OCC | 400 cells | -0.3% (inactive)
COc1ccc(CN2CCNC(=O)C2CC(=O)NC2CCC2)c(OC)c1 (stereo not given) | 341 cells | -0.1% (inactive)
Cc1ccc(-c2ccc(CO)o2)cc1N | 282 cells | -0.3% (inactive)
COc1ccc(CN2C(=O)c3ccccc3C2=O)cc1 | 379 cells | 0.6% (inactive)
CC(C)N1CCN(Cc2ccc(C#CC(C)(C)O)s2)CC1CCO (stereo not given) | 368 cells | 0.3% (inactive)
O=C(Cn1nc(-c2ccco2)ccc1=O)Nc1cc(C(F)(F)F)ccc1Cl | 369 cells | -0.1% (inactive)
Cc1ccc2c(C)c(C(=O)N3CCN(Cc4ccc5c(c4)OCO5)CC3)oc2c1C | 372 cells | -0.1% (inactive)
CC(=O)Nc1cccc(/C(C)=N/NC(=O)c2cccs2)c1 | 330 cells | -0.4% (inactive)
N#Cc1c2n(c(=S)n(-c3ccc(F)cc3)c1=O)CCCCC2 | 250 cells | -0.3% (inactive)
CCOc1ncccc1C(=O)Nc1ccc(-c2ccc3nnc(C)n3n2)cc1 | 265 cells | -0.2% (inactive)
COc1cc(OC)cc(C(=O)N2CCN(c3ccccc3F)CC2)c1 | 328 cells | -0.2% (inactive)
Cc1cccc2cc3c(N)c(C(=O)N4CCCc5ccccc54)sc3nc12 | 244 cells | 0.1% (inactive)
CCN1CCCC1CNCc1cc(OC)c(OC)c(OC)c1 (stereo not given) | 313 cells | -0.1% (inactive)
CCOC(=O)CCS(=O)(=O)c1nc(-c2ccccc2)cc(C(F)(F)F)n1 | 310 cells | 14.3% (inactive)
Cc1nnnn1/C(=C\c1ccccc1)C(=O)OCC(=O)N1CC2(C)CC1CC(C)(C)C2 (stereo not given) | 330 cells | 74.3% (active)
Cc1ccc(C)c2nc3sc(C(=O)N4CCCc5ccccc54)c(N)c3cc12 | 369 cells | 0.3% (inactive)
Cc1c(C2N3CC4(C)CN2CC(C)(C3)C4=O)c2ccccc2n1C (stereo not given) | 309 cells | 0.1% (inactive)
Cc1cccc(CC(=O)N2CCOCC2)c1 | 411 cells | 1.4% (inactive)
COCCNC(=O)C(c1ccc(F)cc1)N(C(=O)CCC(=O)Nc1ccccn1)c1cccc(C)c1 (stereo not given) | 316 cells | -0.2% (inactive)
COc1ccc2nc(C)cc(SCC(=O)N/N=C/c3ccco3)c2c1 | 330 cells | 0.2% (inactive)
CCOc1ccc2nc(Cl)sc2c1 | 247 cells | -0.1% (inactive)
Cc1ccc(NC(=S)Nc2ccc(S(=O)(=O)Nc3ncccn3)cc2)c(C)c1 | 327 cells | -0.2% (inactive)
CCOCCCNc1nc2c(C)cccn2c(=O)c1/C=C1\SC(=S)N(CC(C)C)C1=O | 348 cells | 1% (inactive)
CN(C)c1ccc(C(=O)/C=C/c2ccccc2)cc1 | 254 cells | -0.3% (inactive)
CC1CCC(C(C)C)C(OC(=O)Cn2c(-c3ccc(F)cc3)[n+](C)c3ccccc32)C1 (stereo not given) | 272 cells | 0.6% (inactive)
O=C(CSc1nnc(-c2ccc(F)cc2)o1)NC1CCCC1 | 360 cells | -0.1% (inactive)
